Data published in PubChem BioAssay (NCI).
About 83,000 compounds went through this panel and 20% of them were active in at least one assay; those are over-represented in the sample as a whole.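 Growth was measured after 48 h exposure to one concentration of compound in 96-well plates. Values under 10 count as active.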 A number with no mark means an inactive call. Calls of active or inactive are those of the source.

tested on: MDA-MB-468 breast; assay: NCI-60 one-dose screen, 48 h (100 = growth as untreated, 0 = no growth, -100 = all killed); details: 10 µM unless noted
Protocol: Growth inhibition of the MDA-MB-468 human Breast tumor cell line is measured as a screen for anti-cancer activity. Cells are grown in 96 well plates and exposed to the test compound for 48 hours. Compounds are tested at a single concentration, which is 10^-5 M for most compounds. The reported endpoint is percent growth (GI% or GIPRCNT), where numbers from 0 - 100% represent growth inhibition, and numbers from -100% - 0 represent cell death. For example, a value of 40 represents 60% growth inhibition. A value of 0 means no net growth occurred over the course of the experiment. A value of -40 indicates 40% of cells at the beginning of the experiment died by the end of the experiment. A value of -100 means all cells are dead at the end of the experiment.
NCI-60 Human Tumor Cell Lines Screen was performed using the standard one-dose NCI protocol, which is described in more detail at https://dtp.cancer.gov/discovery_development/nci-60/default.htm.
Compounds with GIPRCNT values below 10 were considered active. Activity score was based on GIPRCNT using the following formula: […]
Score is 0 for GIPRCNT values of 100 or above, 50 for GIPRCNT values of 0, and 100 for GIPRCNT values of -100.

| Compound | growth |
| --- | --- |
| CCc1ccccc1[C@@H]1C[C@]2(C)CCO[C@@H]2OO1 | 102% |
| C/C(=C\c1cc(C(F)(F)F)n(-c2ccc(N)cc2)n1)[C@@H]1C[C@@H]2O[C@]2(C)CCC[C@H](C)[C@H](O)[C@@H](C)C(=O)C(C)(C)[C@@H](O)CC(=O)O1 | -16.6% (active) |
| O=C(N/N=C/c1ccc(N(CCCl)CCCl)cc1)c1cccc2ccccc12 | 56.2% |
| C[N+]12CN3CN(CN(C3)C1)C2 | 119% |
| CC[C@H](C)[C@H](NC(=O)C12C3C4C1C1C2C3C41NC(C)=O)C(=O)N(C)[C@H](C[C@@H](OC(C)=O)c1nc(C(=O)N[C@@H](Cc2ccccc2)C[C@H](C)C(=O)OC)cs1)C(C)C (stereo not given in full) | 11.5% |
| CN(C)CC(C(=O)Cc1ccccc1)c1ccccc1 (stereo not given) | -29.8% (active) |
| Cc1cc(N(CCCl)CCCl)ccc1C=Nc1ccc2ccccc2c1 | -9.8% (active) |
| CN1CCC2(CC1)C(C#N)C(=O)NC(=O)C2C#N (stereo not given) | 102% |
| O=[N+]([O-])/C=C\c1ccc(Cl)c(Cl)c1 | 12.4% |
| O=C(/C=C/c1ccc(Cl)cc1Cl)c1nc2ccccc2n1Cc1ccc(F)cc1 | 12.3% |
| CC12CCC(=O)C=C1C(O)CC1C2CCC2(C)C(O)CCC12 (stereo not given) | 104% |
| CCCCCC1(CCBr)C(=O)NC(=O)NC1=O | 103% |
| COC(=O)[C@@H](C)C[C@H](Cc1ccccc1)NC(=O)c1csc([C@@H](C[C@H](C(C)C)N(C)C(=O)[C@@H](NC(=O)[C@H]2CCCCN2C)C2CC2)OC(C)=O)n1 | 0.846% (active) |
| COc1ccc2nc(NC(=O)COc3cc(/C=C\c4cc(OC)c(OC)c(OC)c4)ccc3OC)sc2c1 | -5.6% (active) |
| CCOP(=O)(Nc1ccc2c(c1)/C(=N/NC(N)=S)c1ccccc1-2)OCC | 86% |
| Cc1ccc(C(Cc2ccccc2)NCCO)cc1 (stereo not given) | 96.7% |
| Cc1ccc(NC(=O)CBr)cc1 | 98.5% |
| C[C@@H]1C[C@@H]([C@H](O)CC2CC(=O)NC(=O)C2)C(=O)[C@@H](C)C1 | 9.5% (active) |
| c1ccc(CSC(c2ccccc2)c2ccccc2)cc1 | 124% |
| CC(=O)[O][Hg][c]1c(N)c(C)cc(C)c1F | -26.7% (active) |

| Compound | growth |
| --- | --- |
| O=C(Nc1ccc([As]=[As]c2ccc(NC(=O)c3ccccc3)cc2)cc1)c1ccccc1 (stereo not given) | -74.8% (active) |
| COc1ccc(C(c2ccc(OC)cc2)C(Cl)(Cl)Cl)cc1 | 18% |
| COc1ccccc1/C=C/[N+](=O)[O-] | 22.6% |
| CCC[CH2][Sn]1([CH2]CCC)[O]C(=O)c2cccc([N+](=O)[O-])c2C(=O)[O]1 | -79.4% (active) |
| CN(C)CC1(N)C(=O)NC(=O)NC1=O | 94.6% |
| ClCCN(CCCl)c1ccc(OCc2ccccc2)cc1 | 58.3% |
| COc1ccc(N(CC(=O)NCCC[Te]c2ccccc2)C(=O)c2ccccc2)cc1 | 97.2% |
| COc1cc([C@@H]2c3cc4c(cc3[C@H](OC(C)=O)[C@H]3COC(=O)[C@@H]23)OCO4)cc(OC)c1OC | -40.2% (active) |
| O=C1C2C(C(=O)[N]1[Hg][c]1cccs1)C1(Cl)C(Cl)=C(Cl)C2(Cl)C1(Cl)Cl (stereo not given) | -83.7% (active) |
| CCN1C(=O)C(=C/C=C/c2ccccc2)C(=O)N(CC)C1=O | 93.1% |
| COc1ccc2cc([C@H](C)C(=O)[Se]CCC#N)ccc2c1 | -56.6% (active) |
| CC[C@H](C)[C@H](NC(=O)C12C3C4C1C1C2C3C41NC)C(=O)N(C)[C@H](C[C@@H](OC(C)=O)c1nc(C(=O)N[C@@H](Cc2ccccc2)C[C@H](C)C(=O)OC)cs1)C(C)C (stereo not given in full) | 1.25% (active) |
| c1cnc2[nH]cc(-c3csc(-c4cn(CCCCN5CCCCC5)c5ccccc45)n3)c2c1 | 98.6% |
| COC(=O)[C@H](Cc1c[nH]c2ccccc12)NC(=O)[C@@H](OC)[C@@H]1Cc2cc3cc(OC4CC(OC5CC(O)C(O)C(C)O5)C(O)C(C)O4)c(C)c(O)c3c(O)c2C(=O)[C@H]1OC1CC(OC2CC(OC3CC(C)(O)C(O)C(C)O3)C(O)C(C)O2)C(O)C(C)O1 (stereo not given in full) | -48.8% (active) |
| CC1=C(CN(O)C(N)=O)C2=C(C)C3(CC3)[C@](C)(O)C(=O)C2=C1 | -65.6% (active) |
| ClCCN(CCCl)c1ccc(/C=N/Nc2ncnc3nc[nH]c23)cc1 | 49.8% |
| CC[CH2][Sn]([Cl])([Cl])[CH2]CC | 22.4% |
| CCN(CC)c1ccc(C=C2C(=O)NC(=S)NC2=O)cc1 | 74.2% |
| CC(Cc1ccc2c(c1)OCO2)NN (stereo not given) | 105% |
| C/C1=C/C(=O)O[C@@H]2C[C@@H](CC[C@H](C)/C=C\C=C\CC1)O[C@@](OCCc1ccccc1)([C@@H]1CSC(=O)N1)C2 | 12.2% |
